Compound activity deposited in PubChem by National Center for Advancing Translational Sciences (NCATS).
The list is not random: actives were taken first. Their share in the collection is about 7.5%.
FLuc modulator: counter-screen for miR-21 project: firefly luciferase inhibitors or activators. P08659. purified FLuc, Km substrates, luminescence inhibition. Potency, µM (highest dose often 57.5 µM), for inactives: at the highest dose activity change, negative = inhibition, usual class: inhibitors. 6.9% of 360,000 active. AID 588342;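 also: plate controls were vehicle for no effect and reference inhibitor for full effect; nearly all actives have a fitted effect of over 55% in size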
Target sequence (P08659 whole entry, looked up): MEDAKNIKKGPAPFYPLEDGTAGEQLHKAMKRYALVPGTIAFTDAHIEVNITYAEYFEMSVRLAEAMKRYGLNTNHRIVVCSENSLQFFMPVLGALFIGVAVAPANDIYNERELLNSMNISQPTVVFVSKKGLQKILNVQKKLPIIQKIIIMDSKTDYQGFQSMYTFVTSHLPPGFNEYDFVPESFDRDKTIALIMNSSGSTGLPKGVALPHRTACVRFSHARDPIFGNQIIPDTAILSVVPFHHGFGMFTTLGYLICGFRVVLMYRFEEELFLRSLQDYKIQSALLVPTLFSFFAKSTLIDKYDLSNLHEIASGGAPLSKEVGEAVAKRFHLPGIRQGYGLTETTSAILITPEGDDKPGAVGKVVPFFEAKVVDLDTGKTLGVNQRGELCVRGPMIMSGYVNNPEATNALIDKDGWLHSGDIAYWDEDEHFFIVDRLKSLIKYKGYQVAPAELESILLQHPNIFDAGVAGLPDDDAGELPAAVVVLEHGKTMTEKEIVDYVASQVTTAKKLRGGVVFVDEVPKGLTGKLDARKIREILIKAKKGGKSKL
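Purified P. pyralis luciferase (10nM final) with 10uM D-luciferin and 10uM ATP (Km levels) in 50mM Tris acetate pH 7.5, 10mM Mg acetate, 0.01% Tween-20, 0.05% BSA; qHTS 6-point titration, ~60 µM downward; luminescence read.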
ELG1 genotox: genotoxicity induction in ELG1-luciferase HEK293T cells. 1.3% of 330,000 active. HEK293T ELG1-luciferase reporter, luminescence, 16 h. Potency, µM (top dose mostly 46 µM), for inactives: top-dose activity change, positive = activation, most hits filed as activators; also: % of control where 0% means no effect; nearly all actives have a fitted effect of over 60% in size
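After overnight (16 hr) compound treatment at 37 °C, ELG1-luciferase HEK293T cells were lysed with ONE-Glo; luminescence quantified 30 min later at room temperature.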
NPC1 promoter act: activates the NPC1 promoter. Potency, µM (titrated, usually from 9.22 µM), without a hit: at the top dose activation, usual class: activators. 2.4% of 320,000 active. Huh7 NPC1 promoter luciferase reporter, 24 h; also: % of control where 0% means no effect; nearly all actives have a fitted effect of over 60% in size
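Luciferase expression driven by the NPC1 promoter was measured in stably transfected Huh7 cells after a 24 h compound incubation, using a luciferase reagent and a luminescence read.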
Rab9 promoter act: Rab9 promoter activation; Potency, µM (series often up to 9.22 µM), inactives show at the highest dose activation, negative = inhibition, most hits filed as activators; 2.8% of 320,000 active; Huh7 Rab9 promoter-luciferase reporter, luminescence, 24 h; AID 485297; also: % of control where 0% means no effect; nearly all actives have a fitted effect of over 60% in size
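Huh7 cells stably carrying a Rab9 promoter-luciferase reporter, 1500 cells per well in OP-MEM I with 10% FBS, treated with compound 24 hours at 37C. Luciferase activity read by luminescence after 10 minutes with Amplite reagent.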
SMN2 splice enh: increases expression of the SMN2 splice variant; 2.8% of 210,000 active; AID 1458; Potency, µM (titrated, usually from 46.1 µM), for inactives: at the highest dose activity change, positive = activation, actives largely listed as activators; HEK293 SMN2-luciferase splicing reporter, luminescence, 30-36 h; also: % of control where 0% means no effect; nearly all actives have a fitted effect of over 55% in size
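HEK293 cells carry an SMN2 […]–luciferase reporter in which exon 7 inclusion puts luciferase in frame. Cells were plated 10-12 h before compound addition, then incubated 30-36 h at 37C. ONE-Glo luminescence was read; sodium butyrate at 4.5 mM final served as control.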
Active calls of the source: *; [ ] = another dose, or the depositor's remark. Calls follow the shape of the dose curve; as a rule, active = well fitted curve in the direction sought with a large enough effect; inconclusive = small, poorly fitted or top-dose-only effect, or another doubt; inactive = no such curve, though single readings can be large; an effect the other way counts as inactive or inconclusive. Potency is read from the fitted curve at half-maximal effect.

COc1ccc(NC(=O)NC2CCCCCCC2)cc1 was read as FLuc modulator 6µM*, ELG1 genotox 9.2µM*, NPC1 promoter act 0.89µM* and Rab9 promoter act 1.4µM*.
`O=C(/C=C\c1ccc2c(c1)OCO2)NC1CC(=O)N(c2ccc(F)cc2)C1` (configuration not stated) gave FLuc modulator 3%.
Screening O=C1CSC(c2cccc([N+](=O)[O-])c2)N1CCc1ccccc1 (configuration not stated) returned FLuc modulator 0%, ELG1 genotox -5%, NPC1 promoter act -5% and Rab9 promoter act 2%.
For CCc1ccc(NC(=O)COc2cccc(-n3cnnn3)c2)cc1 the results were FLuc modulator 19µM*, ELG1 genotox 4%, NPC1 promoter act -2% and Rab9 promoter act -3%.
`CCOC(=O)C1CCCN(C(=O)CNC(=O)c2ccc(Br)o2)C1` (configuration not stated) gave ELG1 genotox 0%.
`COc1ccc(/C=C/C(=O)c2cc(O)ccc2O)cc1` gave SMN2 splice enh -75%.
Cn1c(=O)oc2cc(S(=O)(=O)N3CCC(C(=O)N4CCN(c5ccccc5F)CC4)CC3)ccc21 was read as FLuc modulator 1% and SMN2 splice enh -10%.
Screening CN(c1ccccc1)S(=O)(=O)c1cccc(NC(=O)C2CC(=O)N(Cc3ccccc3)C2)c1 (configuration not stated) returned FLuc modulator -3%, ELG1 genotox -10%, NPC1 promoter act 0% and Rab9 promoter act -2%.
For N/C(=N\OC(=O)COc1ccc(Br)cc1Cl)c1ccccn1 the results were FLuc modulator 1.5µM*, ELG1 genotox 2.6µM*, NPC1 promoter act 2.8µM*, Rab9 promoter act 2.8µM* and SMN2 splice enh 7.1µM*.
Screening Cc1c(N=C/C=C/c2ccccc2)c(=O)n(-c2ccccc2)n1C returned FLuc modulator 19µM*, ELG1 genotox 3%, NPC1 promoter act -3%, Rab9 promoter act 10% and SMN2 splice enh -2%.
`Cc1cc(C)nc(Nc2nc(-c3ccccc3)cs2)n1` gave FLuc modulator inconclusive, ELG1 genotox 1.6µM*, NPC1 promoter act inconclusive and Rab9 promoter act 0.71µM*.
Screening O=c1oc2ccccc2cc1-c1csc(Nc2nc3c(F)cccc3s2)n1 returned FLuc modulator -19%, ELG1 genotox 3%, NPC1 promoter act 16%, Rab9 promoter act -2% and SMN2 splice enh -28%.
COc1cc(C(=O)N/N=C/c2cccc(Oc3ccccc3)c2)ccc1O was read as FLuc modulator 17µM*, ELG1 genotox 5%, NPC1 promoter act -4% and Rab9 promoter act 4%.
For COc1cc(OC)c(OC)cc1/C=C1\CCC(C2CCCC2)C1=O (configuration not stated) the results were FLuc modulator -13%, ELG1 genotox -14%, NPC1 promoter act -2%, Rab9 promoter act 1% and SMN2 splice enh -24%.
CC(C)c1ccc(O)c(NC(=S)NC(=O)c2ccc3c(c2)OCO3)c1 was read as FLuc modulator 6.7µM*, ELG1 genotox 22%, NPC1 promoter act 2.2µM* and Rab9 promoter act inconclusive.
For CCc1ccc(NC(=O)c2ccc(-c3ccccc3)s2)cc1 the results were FLuc modulator 0%.
For O=C(c1cc(-c2ccccc2Cl)on1)N1CCN(C(=O)c2ccco2)CC1 the results were FLuc modulator 19µM*, ELG1 genotox 1%, NPC1 promoter act 1%, Rab9 promoter act -3% and SMN2 splice enh 5%.
`NC(=O)c1ccccc1NC(=O)COc1ccc(Cl)cc1` gave FLuc modulator 17µM*, ELG1 genotox inconclusive, NPC1 promoter act 3.2µM* and Rab9 promoter act inconclusive.
Cc1ccc(/C(O)=C/c2nc3ccccc3oc2=O)cc1 was read as FLuc modulator 3µM*, ELG1 genotox -6%, NPC1 promoter act -3% and Rab9 promoter act -1%.
For Cc1ccc(S(=O)(=O)Oc2ccc(/C=C3/C(=N)N4C(=NC3=O)SN=C4S(C)(=O)=O)cc2)cc1 the results were FLuc modulator -8%, ELG1 genotox 8%, NPC1 promoter act 0% and Rab9 promoter act 5%.
CCN(CC)c1ccc(C2Nc3cccc4cccc(c34)N2)cc1 was read as FLuc modulator 11µM*, ELG1 genotox 3%, NPC1 promoter act 29% and Rab9 promoter act 23%.
Screening Cc1cc2nc(-c3cccnc3SCC(=O)NC(C)C)[nH]c2cc1C returned FLuc modulator 2.7µM*, ELG1 genotox 23µM*, NPC1 promoter act 2.8µM*, Rab9 promoter act 2.2µM* and SMN2 splice enh 11µM*.
`O=C1c2ccccc2C(=O)N1CCN1CCc2ccccc21` gave FLuc modulator 13µM*, ELG1 genotox inconclusive, NPC1 promoter act inconclusive, Rab9 promoter act inconclusive and SMN2 splice enh 25%.
`CC(=O)NCCc1nc2cc(NC(=O)c3ccc([N+](=O)[O-])cc3)ccc2n1C` gave FLuc modulator 15µM*, ELG1 genotox 11%, NPC1 promoter act inconclusive and Rab9 promoter act inconclusive.
Screening CC(C)(C)OC(=O)N1CCC[C@H]1C(=O)N/N=C/c1cccc2nccnc12 returned FLuc modulator 17µM*, ELG1 genotox 2%, NPC1 promoter act -5% and Rab9 promoter act 0%.
For CCCCC(CC)CNC(=O)CC1Nc2c3ccccc3nc(=S)n2C1=O (configuration not stated) the results were FLuc modulator -13%, ELG1 genotox 0%, NPC1 promoter act -10% and Rab9 promoter act -9%.
Screening Cc1cccc(NC(=O)c2cnn3ccccc23)c1C returned FLuc modulator inconclusive, ELG1 genotox 15%, NPC1 promoter act inconclusive and Rab9 promoter act inconclusive.
For COc1ccc(/C=C2\SC(N3CCCCC3)=NC2=O)cc1 the results were FLuc modulator 11µM*, ELG1 genotox 10%, NPC1 promoter act inconclusive and Rab9 promoter act inconclusive.
`COc1ccc(OC)c(S(=O)(=O)NCc2ccc3c(c2)CCN3C(=O)c2cccc(C)c2)c1` gave FLuc modulator -2%.
O=C1c2ccccc2NC(c2ccc(Br)o2)N1O (configuration not stated) was read as FLuc modulator -30%, ELG1 genotox 11%, NPC1 promoter act 20% and Rab9 promoter act 17%.
For Cc1cc(C)cc(Nc2ccc(C(=O)O)cc2N)c1 the results were FLuc modulator inconclusive, ELG1 genotox 7%, NPC1 promoter act 12%, Rab9 promoter act 13% and SMN2 splice enh 9%.
Screening Cn1c(C2=C(O)CN(Cc3ccccc3)C2=N)nc2ccccc21 returned FLuc modulator inconclusive, ELG1 genotox inconclusive, NPC1 promoter act 23% and Rab9 promoter act 22%.
